# Test results as given in PubChem BioAssay AID1159580 (chemical genetic matrix, 2015).
# The whole screen tested about 5,500 compounds, of which about 2,000 (36%) were called active. About 18% were inconclusive and are not listed. Some of the results follow. Unmarked numbers belong to inactive results. Rule as the data show it: active = normalized growth mostly below about 0.91 (no sharp cut-off); inconclusive = no clear call, values can overlap the other calls; inactive = mostly above about 0.92.
# Assay: chemical genetic growth profiling, strain panel (AID 1159580);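 also: tested at 20 µM; growth read once vehicle control cultures reached saturation at 30 °C; 1 = growth at the plate median or of vehicle wells; lower values mean less growth of the strain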
# Settings: growth OD
smiles,measurement,setting,value
Oc1cccc2cccnc12,normalized growth,"S. cerevisiae deletion strains, locus YKL009W, strain mrt4, stronger effect = lower value",0.741 (active)
same,normalized growth,"S. cerevisiae deletion strains, locus YKL068W, stronger effect = lower value",0.0531 (active)
same,normalized growth,"S. cerevisiae deletion strains, locus YKL085W, strain MDH1 (second series), stronger effect = lower value",0.0521 (active)
same,normalized growth,"S. cerevisiae deletion strains, locus YKL085W, strain MDH1, stronger effect = lower value",0.0521 (active)
same,normalized growth,"S. cerevisiae deletion strains, locus YKL160W, strain elf1, stronger effect = lower value",0.0679 (active)
same,normalized growth,"S. cerevisiae deletion strains, locus YKL190W, strain CNB1, stronger effect = lower value",0.0517 (active)
same,normalized growth,"S. cerevisiae deletion strains, locus YKR001C, strain vps1, stronger effect = lower value",0.0622 (active)
same,normalized growth,"S. cerevisiae deletion strains, locus YKR026C, strain gcn3, stronger effect = lower value",0.356 (active)
same,normalized growth,"S. cerevisiae deletion strains, locus YKR091W, strain srl3, stronger effect = lower value",0.5 (active)
same,normalized growth,"S. cerevisiae deletion strains, locus YLL001W, strain dnm1, stronger effect = lower value",0.0604 (active)
same,normalized growth,"S. cerevisiae deletion strains, locus YLL026W, stronger effect = lower value",0.0573 (active)
same,normalized growth,"S. cerevisiae deletion strains, locus YLL041C, strain sdh2, stronger effect = lower value",0.132 (active)
same,normalized growth,"S. cerevisiae deletion strains, locus YLR027C, strain aat2, stronger effect = lower value",0.0569 (active)
same,normalized growth,"S. cerevisiae deletion strains, locus YLR039C, strain RIC1, stronger effect = lower value",0.0939 (active)
same,normalized growth,"S. cerevisiae deletion strains, locus YLR058C, strain SHM2, stronger effect = lower value",0.786 (active)
same,normalized growth,"S. cerevisiae deletion strains, locus YLR102C, strain apc9, stronger effect = lower value",0.0613 (active)
same,normalized growth,"S. cerevisiae deletion strains, locus YLR113W, strain HOG1, stronger effect = lower value",1.04
same,normalized growth,"S. cerevisiae deletion strains, locus YLR221C, strain rsa3, stronger effect = lower value",0.0643 (active)
same,normalized growth,"S. cerevisiae deletion strains, locus YLR258W, strain gsy2, stronger effect = lower value",0.0623 (active)
same,normalized growth,"S. cerevisiae deletion strains, locus YLR262C, strain YPT6 (second series), stronger effect = lower value",0.0792 (active)
same,normalized growth,"S. cerevisiae deletion strains, locus YLR262C, strain YPT6, stronger effect = lower value",0.124 (active)
same,normalized growth,"S. cerevisiae deletion strains, locus YLR268W, strain sec22, stronger effect = lower value",0.0693 (active)
same,normalized growth,"S. cerevisiae deletion strains, locus YLR320W, strain mms22, stronger effect = lower value",0.0884 (active)
same,normalized growth,"S. cerevisiae deletion strains, locus YLR330W, strain CHS5, stronger effect = lower value",0.0553 (active)
same,normalized growth,"S. cerevisiae deletion strains, locus YLR342W, strain FKS1 (second series), stronger effect = lower value",0.0627 (active)
same,normalized growth,"S. cerevisiae deletion strains, locus YLR342W, strain FKS1, stronger effect = lower value",0.0636 (active)
same,normalized growth,"S. cerevisiae deletion strains, locus YLR357W, strain rsc2, stronger effect = lower value",0.117 (active)
same,normalized growth,"S. cerevisiae deletion strains, locus YLR370C, strain arc18, stronger effect = lower value",0.0611 (active)
same,normalized growth,"S. cerevisiae deletion strains, locus YLR371W, strain rom2, stronger effect = lower value",0.0611 (active)
same,normalized growth,"S. cerevisiae deletion strains, locus YLR384C, strain iki3, stronger effect = lower value",0.0615 (active)
same,normalized growth,"S. cerevisiae deletion strains, locus YLR418C, strain cdc73, stronger effect = lower value",0.0961 (active)
same,normalized growth,"S. cerevisiae deletion strains, locus YML016C, strain PPZ1, stronger effect = lower value",0.0529 (active)
same,normalized growth,"S. cerevisiae deletion strains, locus YML032C, strain rad52, stronger effect = lower value",0.385 (active)
same,normalized growth,"S. cerevisiae deletion strains, locus YML120C, strain ndi1, stronger effect = lower value",0.0583 (active)
same,normalized growth,"S. cerevisiae deletion strains, locus YML124C, strain tub3, stronger effect = lower value",0.0625 (active)
same,normalized growth,"S. cerevisiae deletion strains, locus YMR058W, strain fet3, stronger effect = lower value",0.0576 (active)
same,normalized growth,"S. cerevisiae deletion strains, locus YMR078C, strain ctf18, stronger effect = lower value",0.553 (active)
same,normalized growth,"S. cerevisiae deletion strains, locus YMR125W, strain sto1, stronger effect = lower value",0.0733 (active)
same,normalized growth,"S. cerevisiae deletion strains, locus YMR129W, stronger effect = lower value",0.0569 (active)
same,normalized growth,"S. cerevisiae deletion strains, locus YMR205C, strain PFK2, stronger effect = lower value",0.214 (active)
same,normalized growth,"S. cerevisiae deletion strains, locus YMR223W, strain ubp8, stronger effect = lower value",0.0625 (active)
same,normalized growth,"S. cerevisiae deletion strains, locus YMR231W, strain pep5, stronger effect = lower value",0.0683 (active)
same,normalized growth,"S. cerevisiae deletion strains, locus YMR307W, strain GAS1, stronger effect = lower value",0.108 (active)
same,normalized growth,"S. cerevisiae deletion strains, locus YNL067W, strain RPL9B, stronger effect = lower value",0.0496 (active)
same,normalized growth,"S. cerevisiae deletion strains, locus YNL071W, strain lat1, stronger effect = lower value",0.0618 (active)
same,normalized growth,"S. cerevisiae deletion strains, locus YNL183C, strain NPR1, stronger effect = lower value",0.919
same,normalized growth,"S. cerevisiae deletion strains, locus YNL209W, strain ssb2, stronger effect = lower value",0.0612 (active)
same,normalized growth,"S. cerevisiae deletion strains, locus YNL233W, strain BNI4, stronger effect = lower value",0.0522 (active)
same,normalized growth,"S. cerevisiae deletion strains, locus YNL248C, strain rpa49, stronger effect = lower value",0.0751 (active)
same,normalized growth,"S. cerevisiae deletion strains, locus YNL250W, strain rad50, stronger effect = lower value",0.0636 (active)
same,normalized growth,"S. cerevisiae deletion strains, locus YNL271C, strain bni1, stronger effect = lower value",0.0611 (active)
same,normalized growth,"S. cerevisiae deletion strains, locus YNL298W, strain CLA4, stronger effect = lower value",0.0629 (active)
same,normalized growth,"S. cerevisiae deletion strains, locus YNL307C, strain MCK1, stronger effect = lower value",0.0661 (active)
same,normalized growth,"S. cerevisiae deletion strains, locus YNL322C, strain KRE1 (second series), stronger effect = lower value",0.0706 (active)
same,normalized growth,"S. cerevisiae deletion strains, locus YNL322C, strain KRE1, stronger effect = lower value",0.0518 (active)
same,normalized growth,"S. cerevisiae deletion strains, locus YNR049C, strain mso1, stronger effect = lower value",0.0568 (active)
same,normalized growth,"S. cerevisiae deletion strains, locus YNR052C, strain pop2, stronger effect = lower value",0.749 (active)
same,normalized growth,"S. cerevisiae deletion strains, locus YOL006C, strain TOP1, stronger effect = lower value",0.113 (active)
same,normalized growth,"S. cerevisiae deletion strains, locus YOL012C, strain htz1",0.214
same,normalized growth,"S. cerevisiae deletion strains, locus YOL147C, strain pex11, stronger effect = lower value",0.127 (active)
same,normalized growth,"S. cerevisiae deletion strains, locus YOR001W, strain rrp6, stronger effect = lower value",0.0671 (active)
same,normalized growth,"S. cerevisiae deletion strains, locus YOR061W, strain CKA2, stronger effect = lower value",0.0507 (active)
same,normalized growth,"S. cerevisiae deletion strains, locus YOR069W, strain VPS5, stronger effect = lower value",0.0519 (active)
same,normalized growth,"S. cerevisiae deletion strains, locus YOR070C, strain gyp1, stronger effect = lower value",0.0577 (active)
same,normalized growth,"S. cerevisiae deletion strains, locus YOR080W, strain dia2, stronger effect = lower value",0.0646 (active)
same,normalized growth,"S. cerevisiae deletion strains, locus YOR083W, strain WHI5, stronger effect = lower value",0.167 (active)
same,normalized growth,"S. cerevisiae deletion strains, locus YOR106W, strain vam3, stronger effect = lower value",0.0652 (active)
same,normalized growth,"S. cerevisiae deletion strains, locus YOR136W, strain idh2, stronger effect = lower value",0.0689 (active)
same,normalized growth,"S. cerevisiae deletion strains, locus YOR144C, strain elg1, stronger effect = lower value",0.712 (active)
same,normalized growth,"S. cerevisiae deletion strains, locus YOR184W, strain ser1, stronger effect = lower value",0.0694 (active)
same,normalized growth,"S. cerevisiae deletion strains, locus YOR231W, strain MKK1, stronger effect = lower value",0.916
same,normalized growth,"S. cerevisiae deletion strains, locus YOR265W, strain rbl2, stronger effect = lower value",0.0565 (active)
same,normalized growth,"S. cerevisiae deletion strains, locus YOR270C, strain vph1, stronger effect = lower value",0.0934 (active)
same,normalized growth,"S. cerevisiae deletion strains, locus YOR290C, strain snf2, stronger effect = lower value",0.0963 (active)
same,normalized growth,"S. cerevisiae deletion strains, locus YOR316C, strain cot1, stronger effect = lower value",0.0587 (active)
same,normalized growth,"S. cerevisiae deletion strains, locus YPL051W, strain arl3, stronger effect = lower value",0.063 (active)
same,normalized growth,"S. cerevisiae deletion strains, locus YPL055C, strain LGE1, stronger effect = lower value",0.0702 (active)
same,normalized growth,"S. cerevisiae deletion strains, locus YPL078C, strain atp4, stronger effect = lower value",0.0642 (active)
same,normalized growth,"S. cerevisiae deletion strains, locus YPL106C, strain sse1, stronger effect = lower value",0.104 (active)
same,normalized growth,"S. cerevisiae deletion strains, locus YPL240C, strain hsp82, stronger effect = lower value",0.112 (active)
same,normalized growth,"S. cerevisiae deletion strains, locus YPL241C, strain CIN2, stronger effect = lower value",0.0551 (active)
same,normalized growth,"S. cerevisiae deletion strains, locus YPL256C, strain CLN2, stronger effect = lower value",0.971
same,normalized growth,"S. cerevisiae deletion strains, locus YPR119W, strain clb2, stronger effect = lower value",0.0623 (active)
same,normalized growth,"S. cerevisiae deletion strains, locus YPR141C, strain kar3, stronger effect = lower value",0.0649 (active)
same,normalized growth,"S. cerevisiae deletion strains, locus YPR163C, strain tif3, stronger effect = lower value",0.0763 (active)
same,normalized growth,"S. cerevisiae deletion strains, locus YPR167C, strain met16, stronger effect = lower value",0.0614 (active)
same,normalized growth,"S. cerevisiae deletion strains, strain wtn01, stronger effect = lower value",0.0583 (active)
same,normalized growth,"S. cerevisiae strains, strain wild type, stronger effect = lower value",0.0541 (active)
